This note sets out measurements from PubChem BioAssay.

A number with no mark means an inactive call. For some of these results: Entries with a potency or affinity are not part of this list. Active and inactive are the calls of the source. Unless noted, the rule behind the calls is not given here.

Assay [1] is described as follows: antimalarial activity against Dd2 strain (AID 2302;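 active = growth inhibition above 50% at the single 2 µM test dose, taken to imply half-maximal potency below 2 µM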;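 note: 0% = DMSO untreated growth and 100% = chloroquine plus artemisinin killed control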). The note with it: P. falciparum Dd2 in RBCs, LDH growth readout, 72 h; at 2 µM; active compounds read high.
The nature of assay [2]: human hepatoma cell viability loss – ATP luminescence, cytotoxicity control for P. falciparum antimalarial project, primary screen (AID 2303;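 active = inhibition above 50%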;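 note: 0% = DMSO wells and 100% = digitonin-killed cells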). The note with it: HepG2 viability, 24-48 h, at 10 µM, active compounds read high.
For assay [3], the target named is L-lactate dehydrogenase (Plasmodium falciparum (isolate CDC / Honduras)) (UniProt Q27743). Nature of the assay: PfLDH activity inhibition – cell lysate, 3D7 strain, counter-screen for P. falciparum growth inhibition project (AID 2304).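 Note: 0% = vehicle and 100% = reference inhibitor.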 The note with it: P. falciparum 3D7 crude extract, LDH APAD/NBT absorbance; at 2 µM; active compounds read high. For orientation: The purpose of a counterscreen is to sort out artefacts and off-target activity.

Assay [4] is described as follows: inhibition of 3D7 malaria parasite growth – strain 3D7 (AID 2306).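 Note: 0% = DMSO wells and 100% = chloroquine plus artemisinin control wells.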 The note with it: P. falciparum 3D7 erythrocytic growth, LDH absorbance, 72 h; at 2 µM; active compounds read high.
For assay [5], the target named is Calcium-dependent protein kinase 1 (Plasmodium falciparum (isolate 3D7)) (UniProt P62344). Description: PfCDPK1 kinase inhibitors, biochemical, TCAMS library (AID 1159585; cut-off not given, nearly all actives have IC50 up to about 0.98 µM;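 note: inhibitors leave more ATP so luminescence rises with inhibition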). The note with it: recombinant PfCDPK1, Kinase-Glo ATP depletion luminescence.
Assay [6] has as its target Plasmodium falciparum protein kinase 6 (PK6, PF3D7_1337100) (UniProt Q8IDW1). Description: PfPK6 kinase inhibitors, biochemical, TCAMS library (AID 1159586). The settings on record: recombinant PfPK6, Kinase-Glo ATP depletion luminescence.
For assay [7], the target named is Protein kinase 7 (PK7), Plasmodium falciparum 3D7 (PF3D7_0213400) (UniProt Q7YTF7). Nature of the assay: inhibition of Plasmodium PK7 catalytic activity – biochemical, TCAMS antimalarial set, Kinase-Glo luminescence (AID 1159587). The note with it: recombinant PfPK7, Kinase-Glo ATP depletion luminescence. For orientation: Kinase-Glo reads ATP consumption through a luciferase reaction.

Assay [8] addresses Calcium-dependent protein kinase 4 (Plasmodium falciparum (isolate 3D7)) (UniProt Q8IBS5). Description: PfCDPK4 kinase inhibitors, biochemical, TCAMS library (AID 1159588; cut-off not given, nearly all actives have IC50 up to about 0.91 µM). The note with it: recombinant PfCDPK4, Kinase-Glo ATP depletion luminescence.

Chain of Plasmodium falciparum protein kinase 6 (PK6, PF3D7_1337100) (Q8IDW1 1-305): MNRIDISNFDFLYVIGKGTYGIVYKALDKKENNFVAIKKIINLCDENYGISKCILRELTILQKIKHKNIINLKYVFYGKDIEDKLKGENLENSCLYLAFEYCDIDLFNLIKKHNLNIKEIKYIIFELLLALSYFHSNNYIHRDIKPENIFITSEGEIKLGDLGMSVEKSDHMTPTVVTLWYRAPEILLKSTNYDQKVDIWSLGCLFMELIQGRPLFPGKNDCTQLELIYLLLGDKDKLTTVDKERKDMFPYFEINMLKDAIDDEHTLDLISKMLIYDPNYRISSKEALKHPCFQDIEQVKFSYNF
Chain of Calcium-dependent protein kinase 4 (Plasmodium falciparum (isolate 3D7)) (Q8IBS5 whole entry, looked up): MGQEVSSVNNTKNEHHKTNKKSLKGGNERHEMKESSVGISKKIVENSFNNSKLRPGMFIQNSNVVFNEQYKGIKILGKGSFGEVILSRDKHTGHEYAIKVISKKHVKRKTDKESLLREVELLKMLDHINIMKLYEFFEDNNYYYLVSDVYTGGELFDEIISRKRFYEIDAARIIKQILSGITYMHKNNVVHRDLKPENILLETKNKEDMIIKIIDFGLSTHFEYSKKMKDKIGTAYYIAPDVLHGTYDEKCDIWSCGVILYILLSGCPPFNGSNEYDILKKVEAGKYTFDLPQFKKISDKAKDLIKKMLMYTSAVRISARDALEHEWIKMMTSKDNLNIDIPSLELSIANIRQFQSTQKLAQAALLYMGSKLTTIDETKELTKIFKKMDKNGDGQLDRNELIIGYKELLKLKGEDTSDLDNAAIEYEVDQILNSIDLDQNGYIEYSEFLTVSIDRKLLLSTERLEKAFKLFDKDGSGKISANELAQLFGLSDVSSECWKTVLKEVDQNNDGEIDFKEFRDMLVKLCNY
Chain of Protein kinase 7 (PK7), Plasmodium falciparum 3D7 (PF3D7_0213400) (Q7YTF7 1-343): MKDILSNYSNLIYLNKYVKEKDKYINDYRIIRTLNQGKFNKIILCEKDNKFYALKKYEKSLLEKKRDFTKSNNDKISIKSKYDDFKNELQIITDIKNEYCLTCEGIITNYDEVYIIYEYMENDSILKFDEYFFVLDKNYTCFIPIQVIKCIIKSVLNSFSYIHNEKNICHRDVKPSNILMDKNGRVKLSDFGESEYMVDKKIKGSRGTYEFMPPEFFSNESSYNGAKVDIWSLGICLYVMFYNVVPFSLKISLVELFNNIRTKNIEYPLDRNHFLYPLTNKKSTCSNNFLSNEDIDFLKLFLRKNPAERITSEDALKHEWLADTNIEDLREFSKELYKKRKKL
Chain of L-lactate dehydrogenase (Plasmodium falciparum (isolate CDC / Honduras)) (Q27743 whole entry, looked up): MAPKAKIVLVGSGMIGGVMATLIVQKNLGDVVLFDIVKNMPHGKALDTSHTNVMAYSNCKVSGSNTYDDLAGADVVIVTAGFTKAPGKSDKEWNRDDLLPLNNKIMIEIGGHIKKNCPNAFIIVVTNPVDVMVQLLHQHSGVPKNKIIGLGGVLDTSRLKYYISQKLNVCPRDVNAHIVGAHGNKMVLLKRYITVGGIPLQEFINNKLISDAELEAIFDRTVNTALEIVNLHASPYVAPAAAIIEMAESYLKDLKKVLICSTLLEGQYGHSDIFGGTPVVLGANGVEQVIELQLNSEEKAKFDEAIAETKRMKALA
Chain of Calcium-dependent protein kinase 1 (Plasmodium falciparum (isolate 3D7)) (P62344 whole entry, looked up): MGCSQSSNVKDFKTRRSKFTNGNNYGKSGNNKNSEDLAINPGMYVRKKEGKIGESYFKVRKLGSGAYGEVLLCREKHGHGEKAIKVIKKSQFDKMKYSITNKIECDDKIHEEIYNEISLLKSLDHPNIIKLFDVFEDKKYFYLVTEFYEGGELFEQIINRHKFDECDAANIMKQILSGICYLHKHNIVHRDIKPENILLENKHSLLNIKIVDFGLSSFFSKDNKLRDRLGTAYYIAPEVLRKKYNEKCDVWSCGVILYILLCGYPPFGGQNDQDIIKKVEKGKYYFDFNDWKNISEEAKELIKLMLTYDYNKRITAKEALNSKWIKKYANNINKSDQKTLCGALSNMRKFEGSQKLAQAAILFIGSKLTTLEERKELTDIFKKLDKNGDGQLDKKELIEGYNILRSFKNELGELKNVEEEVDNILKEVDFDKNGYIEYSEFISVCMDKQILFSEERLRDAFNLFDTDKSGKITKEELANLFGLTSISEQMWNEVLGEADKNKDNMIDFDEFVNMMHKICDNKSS

Consider `CCCCc1ccc(-c2ccc3[nH]c(C)c(Br)c(=O)c3c2)cc1`, for which the growth inhibition in assay [1] and in assay [4] was 97% (active) throughout. Moreover, the inhibition in assay [2] was -10%; in assay [3] it was -2%. The outcome in assay [5], in assay [6], in assay [7] and in assay [8] was inactive.
With `Cc1cccc2[nH]c(-c3cccc(-c4ccc(NC(=O)CN5CCOCC5)cc4)c3)nc12`, the growth inhibition in assay [1] is 12%; in assay [4], 94% (active). Also, the inhibition was 59% (active) in assay [2] and 4% in assay [3]. In addition, the outcome in assay [5], in assay [6], in assay [7] and in assay [8] was inactive.
In the case of `Cc1cccc2[nH]c(-c3cccc(-c4cccc(NC(=O)c5ccoc5)c4)c3)nc12`, the growth inhibition in assay [1] is 71% (active); in assay [4], 99% (active). In addition, the inhibition in assay [2] is 19%; in assay [3], -4%. In addition, the result in assay [5], in assay [6], in assay [7] and in assay [8] was inactive.
On to `CCCN1CCC(c2c[nH]c3ccc(NC(=O)Nc4cccc(Cl)c4Cl)cc23)CC1`, for which the results for the growth inhibition in assay [1] and in assay [4] were 17% and 100% (active), respectively. In addition, the inhibition in assay [2] is 30%; in assay [3] it was 2%. The outcome in assay [5], in assay [6], in assay [7] and in assay [8] was inactive.
In the case of `C=CCOc1ccc(C2C(C(=O)OC)=C(C)NC3=C2C(=O)c2ccccc23)cc1OC` (stereo not given), the growth inhibition in assay [1] was 65% (active); in assay [4], 82% (active). Moreover, the inhibition in assay [2] is -4%; in assay [3] it was -8%. For the same molecule, the result in assay [5], in assay [6], in assay [7] and in assay [8] was inactive.
As for `CS(=O)(=O)c1ccc(CCNCc2ccc(-c3ccc(CN(C(=O)c4ccc(Cl)nc4)C4CCN(Cc5ccccc5)CC4)cc3)nc2)cc1`, the growth inhibition in assay [1] is 70% (active); in assay [4], 93% (active). In addition, the inhibition is 24% in assay [2] and -2% in assay [3]. In addition, the outcome in assay [5], in assay [6], in assay [7] and in assay [8] was inactive.
Regarding `COc1cc(C)nc2ccc(NC(=O)Nc3ccc([N+](=O)[O-])cc3C)cc12`, the growth inhibition in assay [1] is 52% (active); in assay [4], 90% (active). In addition, the inhibition in assay [2] was 10%; in assay [3], -5%. The result in assay [5], in assay [6], in assay [7] and in assay [8] was inactive.
As for `O=C(NCC1CCN(Cc2cccc(C(F)(F)F)c2)C1)c1cc(-c2cccc(F)c2)cs1` (stereo not given), the growth inhibition in assay [1] was 5%; in assay [4] it was 87% (active). For the same molecule, the inhibition in assay [2] was 19%; in assay [3] it was -3%. For the same molecule, the outcome in assay [5], in assay [6], in assay [7] and in assay [8] was inactive.
Regarding `Cc1cnc(C(=O)Nc2cccc(-c3ccc(-c4nc5ccc(F)cc5[nH]4)cc3)c2)cn1`, the growth inhibition in assay [1] was 13%; in assay [4], 102% (active). Further, the results for the inhibition in assay [2] and in assay [3] were 19% and -2%, respectively. For the same molecule, the result in assay [5], in assay [6], in assay [7] and in assay [8] was inactive.
On to `CN1CCC(N2CCN(Cc3cccc(-c4ccc(-c5nc6ccccc6[nH]5)cc4)c3)CC2)CC1`, for which the values for the growth inhibition in assay [1] and in assay [4] were 99% (active) and 100% (active), respectively. In addition, the inhibition in assay [2] was 56% (active); in assay [3], -7%. Moreover, the outcome in assay [5], in assay [6], in assay [7] and in assay [8] was inactive.
Consider `COC(=O)C1=C(C)NC2=C(C(=O)CC(c3ccc(OC)c(OC)c3)C2)C1c1cccc(O)c1` (stereo not given), for which the growth inhibition in assay [1] was 69% (active); in assay [4], 99% (active). In addition, the values for the inhibition in assay [2] and in assay [3] were 2% and 5%, respectively. The outcome in assay [5], in assay [6], in assay [7] and in assay [8] was inactive.
Take `CCCCCCOc1ccc(C(=O)NCCC2CCN(CCCCCNC(=O)C=Cc3ccc(Cl)c(Cl)c3)CC2)cc1`: the values for the growth inhibition in assay [1] and in assay [4] were 10% and 99% (active), respectively. For the same molecule, the inhibition was 13% in assay [2] and 0% in assay [3]. The result in assay [5], in assay [6], in assay [7] and in assay [8] was inactive.
Regarding `COc1cc(NC(=O)c2ccc3c(=O)n(Cc4ccccc4)c(=S)[nH]c3c2)cc(OC)c1OC`, the growth inhibition is 47% in assay [1] and 94% (active) in assay [4]. Also, the values for the inhibition in assay [2] and in assay [3] were 6% and -3%, respectively. For the same molecule, the outcome in assay [5], in assay [6], in assay [7] and in assay [8] was inactive.
On to `C(=NNc1nc2ccccc2[nH]1)c1ccccc1OCc1ccccc1`, for which the growth inhibition in assay [1] was 90% (active); in assay [4], 100% (active). Moreover, the inhibition in assay [2] was 15%; in assay [3], 6%. In addition, the outcome in assay [5], in assay [6], in assay [7] and in assay [8] was inactive.
For `CCCOc1ccc(CCNCCCCNCCc2ccc(OCCC)c3ccccc23)c2ccccc12`, the growth inhibition was 52% (active) in assay [1] and 93% (active) in assay [4]. The inhibition was 100% (active) in assay [2] and 7% in assay [3]. Besides, the outcome in assay [5], in assay [6], in assay [7] and in assay [8] was inactive.
Turning to `COCCNCC(O)Cn1c2ccc(Cl)cc2c2cc(Cl)ccc21` (stereo not given), the growth inhibition in assay [1] was 74% (active); in assay [4], 95% (active). The inhibition in assay [2] was 15%; in assay [3], 0%. Besides, the result in assay [5], in assay [6], in assay [7] and in assay [8] was inactive.
As for `Nc1nc(N)c2cc3ccc(OCc4ccccc4)cc3nc2n1`, the growth inhibition in assay [1] was 75% (active); in assay [4] it was 100% (active). Besides, the inhibition was 78% (active) in assay [2] and 0% in assay [3]. The outcome in assay [5], in assay [6], in assay [7] and in assay [8] was inactive.
As to `CO/N=C(\C)c1ccc2c(c1)CCN(CCC1CCC(NC(=O)/C=C/c3ccc(F)cc3)CC1)CC2` (stereo not given), the growth inhibition in assay [1] is 15%; in assay [4], 95% (active). For the same molecule, the inhibition is 45% in assay [2] and 1% in assay [3]. The outcome in assay [5], in assay [6], in assay [7] and in assay [8] was inactive.
Regarding `Cc1cc(-c2nc3ccc(N4CCN(C)CC4)cc3[nH]2)nn1Cc1cc(Cl)ccc1OCC(C)C`, the results for the growth inhibition in assay [1] and in assay [4] were 67% (active) and 99% (active), respectively. The inhibition in assay [2] is 41%; in assay [3] it was 1%. The outcome in assay [5], in assay [6], in assay [7] and in assay [8] was inactive.
In the case of `CNCCNCc1cccc(-c2cccc(-c3nc4c(C)cccc4[nH]3)c2)c1`, the growth inhibition in assay [1] is 9%; in assay [4] it was 98% (active). In addition, the inhibition is 6% in assay [2] and 1% in assay [3]. For the same molecule, the result in assay [5], in assay [6], in assay [7] and in assay [8] was inactive.

In general, inhibition refers to the drop in the measured response relative to a control, in per cent.
